# KCNQ2 enhance: KCNQ2 (rat) channel potentiation; O88943; CHO-K1 KCNQ2, FluxOR thallium flux fluorescence; active compounds read high; B-score at 10 µM; hit rate 0.54% among 310,000; AID 2239;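 active means fluorescence ratio B-score at least 3 SD of library B-scores, with initial fluorescence B-score within 3 of them, cut at about 5.3 in these data; same plate scores as AID 2156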;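 further: B-score of peak minus minimum over baseline fluorescence ratio after K+ and Tl+ stimulus; positive B-score means potentiation of KCNQ2 with more thallium influx and brighter signal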
# Target sequence (O88943 whole entry, looked up): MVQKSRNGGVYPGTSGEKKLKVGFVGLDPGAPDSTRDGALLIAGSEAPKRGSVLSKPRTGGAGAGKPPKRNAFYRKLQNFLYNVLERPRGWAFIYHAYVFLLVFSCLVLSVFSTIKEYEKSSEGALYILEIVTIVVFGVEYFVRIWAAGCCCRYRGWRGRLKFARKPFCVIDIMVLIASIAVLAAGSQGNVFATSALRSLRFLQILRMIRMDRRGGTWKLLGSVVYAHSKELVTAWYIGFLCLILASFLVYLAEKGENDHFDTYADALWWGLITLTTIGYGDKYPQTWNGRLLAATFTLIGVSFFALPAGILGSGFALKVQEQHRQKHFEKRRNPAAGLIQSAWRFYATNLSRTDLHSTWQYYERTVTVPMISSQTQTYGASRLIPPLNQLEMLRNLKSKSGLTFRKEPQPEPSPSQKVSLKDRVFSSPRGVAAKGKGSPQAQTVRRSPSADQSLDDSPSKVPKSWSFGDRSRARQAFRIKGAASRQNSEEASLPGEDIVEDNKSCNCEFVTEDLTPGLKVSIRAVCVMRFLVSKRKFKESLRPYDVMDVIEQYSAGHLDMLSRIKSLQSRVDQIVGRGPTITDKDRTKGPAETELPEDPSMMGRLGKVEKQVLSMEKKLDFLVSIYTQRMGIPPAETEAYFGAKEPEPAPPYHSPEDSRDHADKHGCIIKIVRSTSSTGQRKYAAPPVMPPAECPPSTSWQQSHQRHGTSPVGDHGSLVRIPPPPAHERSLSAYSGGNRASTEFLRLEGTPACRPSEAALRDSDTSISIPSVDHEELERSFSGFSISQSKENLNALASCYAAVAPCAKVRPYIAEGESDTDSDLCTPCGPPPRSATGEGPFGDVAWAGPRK
# KCNQ2 inh: KCNQ2 (rat) channel inhibition; O88943; CHO-K1 KCNQ2, FluxOR thallium flux, 20 min; active compounds read low; B-score at 10 µM; hit rate 1.1% among 310,000; AID 2156;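 active means fluorescence ratio B-score at most minus 3 library SDs, with starting brightness B-score within 2 library SDs, cut at about -5.5 in these data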
# Starred values were filed as active, the others as inactive; i = inactive; nt = no result shown. Compounds with a hit are over-represented: about 1.6% of the library has one in this group of screens.
SMILES,KCNQ2 enhance,KCNQ2 inh
O=C(CCN1CCCCC1)c1ccc2c(c1)OCCO2,nt,i
C/C(=N\O)C(C)(C)Nc1cccc(Br)c1,nt,i
COCCN1C(=O)/C(=C/c2ccc(Oc3ccc([N+](=O)[O-])cn3)c(OC)c2)SC1=Nc1ccccc1,-6.87,-6.87*
COC(=O)CC1COc2ccccc2N1C(=O)/C=C/c1ccccc1 (stereo not given),nt,i
CN(C)C(=O)CSc1nnc(Cc2ccccc2)n1Cc1ccco1,0.02,i
CCOC(=O)N1CCN(C(=O)c2cc(Cl)c(Cl)cc2C(=O)O)CC1,nt,i
Cc1ccc(N2C(=O)[C@@H]3[C@H](C2=O)C2c4ccccc4C=CN2[C@@H]3C(=O)c2ccco2)c(C)c1 (stereo not given in full),-6.39,-6.39*
CCC(=O)N(CCC(c1ccco1)c1ccccc1OC)Cc1cccs1 (stereo not given),nt,i
CCC(C)n1c(=S)[nH]c2ccccc2c1=O (stereo not given),6.78*,i
O=C(/C=C/c1ccccc1)C1C(=O)c2ccccc2C1=O,5.77*,i
Cn1nc(-c2ccc(N3CCCCC3)c(NC(=O)c3ccco3)c2)c2ccccc2c1=O,-5.6,-5.6*
Cc1ccc(C)c(NC(=S)/C(=C(\[O-])c2ccc(Cl)s2)[n+]2ccccc2)c1,0.75,i
Cc1ccc2c(c1)N(S(=O)(=O)c1ccc(F)cc1)C(C(C)(C)C)CO2 (stereo not given),-6.9,-6.9*
CC1(C)Cc2ccccc2C(CSc2ccccc2C(=O)O)=N1,-6.05,-6.05*
COc1ccc(/C(O)=C2/C(=O)C(=O)N(CCN3CCNCC3)C2c2cccc([N+](=O)[O-])c2)cc1 (stereo not given),nt,i
CCOc1ccc(N(CC(=O)NC2CCC(C)CC2)S(=O)(=O)c2c(C)noc2C)cc1 (stereo not given),0.09,i
COc1ccc(CCNC(=O)CSc2ccccn2)cc1OC,0.58,i
Clc1ccc(CSc2snnc2-c2ccccc2)cc1,nt,i
CCOC(=O)c1sc(NC(=O)C2CCCCC2)nc1C,1.4,i
Cc1nc2scc(-c3ccccc3)c2c(=O)n1/N=C/c1ccco1,-6.42,-6.42*
CNC(=O)c1sc(N2N=C3/C(=C/c4ccccc4)CCCC3C2c2ccccc2)nc1C (stereo not given),-6.11,-6.11*
Cc1cc(C)n(C(=O)CCCn2cc([N+](=O)[O-])cn2)n1,2.15,i
Cc1ccccc1C(=O)Nc1ccccc1NC(=O)c1ccccc1Br,nt,i
C=CCn1c(=O)c(C(=O)NCc2ccc(Cl)cc2)c(O)c2ccccc21,-5.98,-5.98*
O=C(O[C@H]1[C@H](Oc2ccccc2COC(=O)C2(O)C=CCCC2=O)O[C@H](CO)[C@@H](O)[C@@H]1O)c1ccccc1 (stereo not given in full),nt,i
SMILES,KCNQ2 enhance,KCNQ2 inh
O=c1c2ccccc2nc(-c2ccco2)n1/N=C/c1ccco1,2.75,i
Cc1cccc(OCC(=O)NC2CCCC2)c1,0.59,i
COc1ccc(S(=O)(=O)N2c3cc(C)ccc3OCC2C(C)(C)C)cc1 (stereo not given),-5.55,-5.55*
O=C(CCn1ccnc1)Nc1cc(Cl)ccc1O,nt,i
COc1ccc(C(=O)Nc2nc(-c3cccs3)cs2)cc1,1.45,i
O=C(Cc1ccccc1)Nc1nc(=O)c2ccccc2s1,2.68,i
COc1cc(-c2nc3ccccn3c2NCC2CCCO2)ccc1O (stereo not given),0.81,i
Cc1ccc(-n2ncc(C(=O)Nc3cc(Cl)ccc3Cl)c2C2CCNCC2)cc1,nt,i
CS(=O)(=O)N(CC(=O)N1CCN(c2ccccc2)CC1)c1ccc(Cl)c(C(F)(F)F)c1,nt,i
Cc1cccc(OCc2n(CC(=O)OC3CC(C)CCC3C(C)C)c3ccccc3[n+]2C)c1 (stereo not given),-6.28,-6.28*
Clc1ccccc1OCc1nnc(-c2ccccc2Br)o1,nt,i
CC(C)Cc1nc(SCC(=O)N2CCOCC2)c2c(=O)n(C)c(=O)n(C)c2n1,3.23,i
Cc1cccc(C(=O)Nc2nnc(C3=COCCO3)o2)c1,17.6*,i
CN1CCN(C(=O)c2ccccc2-c2ccccc2C(=O)O)CC1,nt,i
COc1ccc(CNC(=O)CNC(=O)N2CC(=O)Nc3ccccc32)cc1,nt,i
Cc1cccc(C)c1NS(=O)(=O)c1c(C(=O)N2CCCCC2)c(C)n(C)c1C,nt,i
COc1ccc(C(=O)N2CCCC(C(=O)O)C2)c2ccccc12 (stereo not given),nt,i
CC(OC(=O)Cn1[nH]c(=O)c2ccccc2c1=O)C(=O)Nc1ccccc1[N+](=O)[O-] (stereo not given),0.78,i
O=C(NCc1ccncc1)c1nc(-c2ccc(C(F)(F)F)cc2)no1,3.8,i
COc1ccc(C(C(=O)NC2CCCC2)N(C(=O)c2snc(-c3ccc(F)cc3)c2N)c2ccc(OC)cc2)cc1 (stereo not given),-5.67,-5.67*
CC1(C(=O)NC2CCCCCCC2)CC1(Cl)Cl (stereo not given),1.43,i
C#Cc1ccc([C@@H]2C=C(C(=O)OCC=C)O[C@H](OCc3ccc(CO)cc3)C2)cc1,nt,i
CCCCN(S(=O)(=O)c1ccccc1)S(=O)(=O)c1ccccc1,-6.03,-6.03*
O=C(NCCCN1CCOCC1)/C(=C/c1ccco1)NC(=O)c1ccccc1,nt,i
Clc1ccc(CN2C3=NCCCN3c3ccccc32)c(Cl)c1,0.02,i
SMILES,KCNQ2 enhance,KCNQ2 inh
CCCCSc1nnc([C@@H]2CCCN2C(=O)OC(C)(C)C)o1,nt,i
COc1ccc(CC(=O)NNC(=O)c2c(-c3ccccc3Cl)noc2C)cc1OC,0.54,i
Cc1nn(C)c(Oc2ccc(Cl)cc2)c1C(=O)Nc1ccc(F)cc1F,nt,i
Cc1ccc(NC(=O)c2cc(-c3cccc(O)c3)on2)cc1C,0.86,i
COc1ccc(NC(=O)COC(=O)CC23CC4CC(CC(C4)C2)C3)c([N+](=O)[O-])c1,-6.08,-6.08*
CC(C(=O)NC1CCCC1)N(C(=O)c1ccc(-c2ccccc2)[nH]1)c1ccccc1F (stereo not given),-6.45,-6.45*
O=C(CN1C(=O)COc2ccccc21)N(Cc1ccccc1)Cc1ccccn1,-6.06,-6.06*
COc1ccc2o/c(=N\O)c(C(=O)Nc3ccc(C)cc3)cc2c1,-10.3,-10.3*
Cn1c(-c2ccccc2)cnc1NCc1ccccc1,nt,i
CCc1cc(C(=O)c2ccc(Br)cc2)c(NC(=O)CN(CC)CC)s1,-5.71,-5.71*
Cc1ccc(NC(=S)NNC(=O)C2CC2c2ccc(C)cc2)cc1 (stereo not given),nt,i
COc1ccc(CC(=O)Nc2cccc(/C(C)=N/NC(=O)C3(C)CC3(Br)Br)c2)cc1 (stereo not given),nt,i
Cc1ncc(CN2CCC(C(=O)Nc3ccc(Oc4cccnc4)cc3)CC2)cn1,nt,i
CCC1(C)Cc2ccccc2-c2nc(-c3ccccc3)oc(=O)c21 (stereo not given),-5.54,-5.54*
O=C(C1CC(=O)N(c2ccccc2)C1)N1CCN(c2ccccc2)CC1 (stereo not given),2.39,i
Cc1ccc(C(C)NC(=O)C2CCCC2)c(C)c1 (stereo not given),0.67,i
COc1ccccc1/C=C(/NC(=O)c1ccccc1)C(=O)NCCN1CCOCC1,nt,i
Nc1ccc(/C=C/C(=O)c2cccs2)cc1,-6.86,-6.86*
C/C(=N\NC(=O)c1c(Br)cnn1C)c1ccc(NC(=O)c2ccc(F)cc2)cc1,nt,i
CN(C(=O)c1ccc(COc2ccccc2Br)o1)c1ccccc1,-6.19,-6.19*
